# This is part of a sample that, as a whole, favours compounds with a hit. Of some 83,000 tested, about 20% had one in any assay.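 Negative percent growth values reflect cell death: -40 means 40% of the cells present at the start died, and -100 means all died.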 Active and inactive are the calls of the source. How the source made its calls: active means growth percent below 10; inactive means the rest.
# Tested on: MDA-MB-468 breast
# Test: NCI-60 one-dose screen, 48 h (100 = growth as untreated, 0 = no growth, -100 = all killed)
# Conditions: 10 µM unless noted
row,Structure (SMILES),growth
1,O=C(CCN1CCCC1)Nc1ccc2c(NCCCc3ccccc3)c3ccccc3nc2c1,-38.5% (active)
2,COc1ccc(CCN2C(=O)CSC2=S)cc1OC,-2.77% (active)
3,O=C1CSC(c2ccccc2O)N1c1nnc(Cn2cnnc2)o1 (stereo not drawn),96.2% (inactive)

# Reference: PubChem BioAssay (NCI)
